# Test results taken from PubChem BioAssay AID686978 (National Center for Advancing Translational Sciences (NCATS), 2013).
# Screen size: about 420,000 compounds; about 64,000 (15%) were called active. Not shown: some 27% with an inconclusive outcome. Calls come from the whole dose curve; as a rule, active = well fitted inhibition curve with a large enough effect; inconclusive = small, poorly fitted or top-dose-only effect; inactive = flat fitted curve, though single readings scatter. These entries were drawn from the full list. A call without a number means that no potency is given here.
# Assay: qHTS for Inhibitors of human tyrosyl-DNA phosphodiesterase 1 (TDP1): qHTS in cells in absence of CPT; note: nearly all actives have a fitted effect of over 55% in size
# Settings: DT40 Tdp1-/- hTDP1 cells, no CPT, ATP luminescence, 48 h; activity change, negative = growth inhibition: at 46.2 µM (top of the series)
# In short: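 Chicken DT40 Tdp1-/- cells complemented with human TDP1, screened without camptothecin (DMSO vehicle only), 400 cells/well. Compounds pin-transferred, cells incubated at 37 °C for at least 48 hr. Growth read as ATP-dependent luminescence (CellTiter-Glo, 30 min at RT).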
# Potency is the fitted concentration of half-maximal effect.
row,SMILES,Potency
1,COc1ccc(C(C#N)(CC(=O)O)c2cnccn2)cc1OC (stereo not drawn),inactive
2,COc1ccc(CCOC(=O)CNC(=O)c2ccc(Cl)cc2Cl)cc1,inactive
3,Cc1ccc(S(=O)(=O)N2CCOCC2)cc1NC(=O)COC(=O)c1cnccn1,inactive
4,C/C(=N\NC(=O)c1ccc2ccccc2c1)c1cccnc1,inactive
5,COc1ccccc1NC(=O)CSc1nnc(Cn2nnc(-c3ccccc3)n2)n1-c1ccccc1,20.6 µM (active)
6,CCC(C)[C@H](NC(=O)N1CCn2c1nc1ccccc12)C(=O)NCc1ccc(OC)cc1 (stereo partly drawn),16.4 µM (active)
7,Cc1nn(C)c(C)c1Sc1ccccc1N,inactive
8,COc1ccc(OC)c(/C=N/NC(=O)c2ccc[n+](CC(=O)c3ccccc3)c2)c1,inactive
9,CCOc1ccccc1C(=O)NCC(c1ccc(N(C)C)cc1)N1CCCC1 (stereo not drawn),inactive
10,CCn1c(SCC(=O)NC2CC2)nnc1-c1ccncc1,inactive
11,O=C1NC[C@@H](CCCCN2CCN(CCc3ccc(O)cc3)C(=O)C2=O)N(CC2CCCCC2)C1=O,inactive
12,O=c1[nH]c(N2CCOCC2)nc2ccccc12,inactive
13,CCCC1=Nc2cc(C(=O)NCc3ccco3)ccc2Sc2ccccc21,3.66 µM (active)
14,COc1cccc(-c2nnc(NC(=O)c3ccc(S(=O)(=O)N(CC(C)C)CC(C)C)cc3)o2)c1,4.61 µM (active)
15,Cc1ccc(/C=N/NC(=O)C(NC(=O)c2ccccc2)c2n[nH]c(=O)c3ccccc23)cc1 (stereo not drawn),inactive
16,CC1=C(C(=O)N2CCOCC2)CC(CC(=O)NCc2cccs2)C(=O)N1CCCN1CCCC1=O (stereo not drawn),inactive
17,COc1ccc(-c2onc(C)c2-c2ccc3c(c2)OCCO3)c(O)c1,18.4 µM (active)
18,O=C(/C=N/O)Nc1ccccc1,inactive
19,CC(C)(C)OC(=O)C1=C(CO)CS[C@@H]2[C@H](NC(=O)Cc3ccccc3)C(=O)N12,inactive
20,NC(=O)c1cc(S(=O)(=O)NCCCc2ccco2)cs1,8.2 µM (active)
21,CC(C)n1ncc2c(C(=O)N3CCN(Cc4cccs4)CC3)cc(C3CC3)nc21,25.9 µM (active)
22,CC(C)Cc1nnc(NC(=O)CN2C(=O)NC3(CCCCC3)C2=O)s1,inactive
23,COc1ccc(-c2cc(C(=O)N(C)Cc3ccc(OC)c(OC)c3OC)c3ccccc3n2)cc1OC,18.4 µM (active)

row,SMILES,Potency
1,CC/C(=N\NC(=S)NC(C)C)c1ccc(OC(F)F)cc1,16.4 µM (active)
2,C=CCn1c(CCNC(=O)c2cccs2)n[nH]c1=S,inactive
3,O=C(Nc1ccc(N2CCOCC2)cc1)c1ccc2c(c1)OCO2,inactive
4,COc1cc2c(cc1OC)[C@@H](Cc1cc(OC)c(OC)c(OC)c1)[N+](C)(CCCOC(=O)CC/C=C/CCC(=O)OCCC[N+]1(C)CCc3cc(OC)c(OC)cc3[C@H]1Cc1cc(OC)c(OC)c(OC)c1)CC2 (stereo partly drawn),inactive
5,O=C(O)c1cc(Cl)c(Cl)cc1C(=O)Nc1cccc2ncccc12,inactive
6,O=C1C=C(c2ccnc3cc(Cl)ccc23)C[C@@H](c2ccc3c(c2)OCO3)C1,16.4 µM (active)
7,O=C(Cn1cnc([N+](=O)[O-])n1)NCCc1ccccc1,inactive
8,O=C(COC(=O)COc1cccc(F)c1)NCC1CCCCC1,inactive
9,O=C(Nc1ccccn1)C1CCN(S(=O)(=O)c2ccc3c(c2)OCCO3)CC1,inactive
10,COCC(=O)N1CCCC(C(=O)c2ccc(C(F)(F)F)cc2)C1 (stereo not drawn),inactive
11,CSc1ncccc1C(=O)NCC(c1ccco1)N1CCCCC1 (stereo not drawn),inactive
12,CN(C)c1nc2n(c(=O)n1)CCO2,inactive
13,Cc1cccc(C(=O)NC(=S)N2CCN(c3ccc([N+](=O)[O-])cc3)CC2)c1,16.4 µM (active)
14,O=C1Cc2cc(S(=O)(=O)Nc3cccc(F)c3)ccc2N1,inactive
15,O=C(NNC(=O)c1ccc(Cl)nc1)c1ccc(Br)cc1,inactive
16,CCc1ccc(NC(=O)CN2CCC(C(=O)c3ccc(OC)cc3)CC2)cc1,23.1 µM (active)
17,CCCn1c(=O)c2[nH]c(C3CCCC3)nc2n(CCC)c1=O,inactive
18,CCC(C)Sc1nc2c(c(=O)[nH]c(=O)n2C)n1CC(O)COc1cccc2ccccc12 (stereo not drawn),29.1 µM (active)
19,COc1ccc(CCNC(=O)COC(=O)/C=C/c2cccs2)cc1OC,inactive
20,COC(=O)c1c(NC(=O)COc2ccc(Cl)cc2Cl)sc2c1CC(C)(C)NC2(C)C,8.2 µM (active)
21,COc1ccccc1C(=O)NC(CCSC)C(=O)N1CCN(C(C)=O)CC1 (stereo not drawn),inactive
22,O=C(CCN1C(=O)[C@H]2CC=CC[C@H]2C1=O)NCc1nc(-c2ccccc2)no1,inactive
23,CCOc1ccc(C(=O)NC2CCN(C(=O)Nc3ccccc3OC)CC2)cc1,inactive

row,SMILES,Potency
1,O=S(=O)(Nc1cccc(-c2ccc(N3CCOCC3)nn2)c1)c1ccc(Cl)c(Cl)c1,inactive
2,O=C(Nc1ccc(S(=O)(=O)Nc2nccs2)cc1)c1cc(-c2ccncc2)nc2ccccc12,inactive
3,NC(=O)C1CCN(CC(O)CSc2ccc(F)cc2)CC1 (stereo not drawn),inactive
4,CCCCCCCN=C(C)c1ccccc1O,inactive
5,Cc1cccc(N(CC(=O)N2CCCC2)S(C)(=O)=O)c1C,inactive
6,CCOC(=O)c1ccc(N2C(=O)CC(N(C)Cc3ccccc3)C2=O)cc1 (stereo not drawn),inactive
7,O=C(c1cc2ccccc2o1)N1CCN(c2cccc(C(F)(F)F)c2)CC1,inactive
8,O=C(Nn1c(-c2ccccc2)nc2ccccc2c1=O)c1ccc([N+](=O)[O-])cc1,inactive
9,Cc1cccc(-n2ncc(C(=O)N3CCC(C)CC3)c2C2CCN(C(=O)OC(C)(C)C)CC2)c1,inactive
10,COc1ccc(NC(=O)NCc2ccc3c(c2)OCO3)c(OC)c1,inactive
11,CCCN(C(=O)Cn1cc(S(=O)(=O)N2CCN(c3ccccc3F)CC2)c2ccccc2c1=O)c1cccc(C)c1,18.4 µM (active)
12,Cc1cccc(C(=O)NCCCN2CCCC2=O)c1,inactive
13,Cc1cc(C)cc(NC(=O)CSc2nc(=O)n(CCN3CCOCC3)c3c2CCC3)c1,inactive
14,COc1cccc(NC(=O)Cc2ccc(C)cc2)c1,inactive
15,CCC(CO)Oc1cc(NC(=O)c2cccc(F)c2)c2ncn(C(C)C)c2c1 (stereo not drawn),inactive
16,CCOc1ccccc1N1C(=O)CC(Sc2nccc(C)n2)C1=O (stereo not drawn),20.6 µM (active)
17,O=C(NCCc1ccccc1)C(=O)NCC(c1ccco1)S(=O)(=O)c1ccccc1 (stereo not drawn),inactive
18,COC(=O)CC1=NN(c2nc(C)cc(C)n2)C(=O)C1,inactive
19,COc1cc(C2/C(=C(\O)c3ccc4c(c3)CC(C)O4)C(=O)C(=O)N2Cc2ccco2)ccc1O (stereo not drawn),inactive
20,O=C(O)CCCC(=O)N1N=C(c2ccco2)CC1c1ccco1 (stereo not drawn),inactive
21,CCOCCCNC(=O)C(NC(=O)c1ccc(=O)[nH]c1)c1ccc(C)cc1 (stereo not drawn),inactive
22,COc1cccc(NC(=O)c2ccc(S(=O)(=O)N(C)C)cc2)c1,inactive
